# Only some compounds are listed: those with a hit (about 21% of all), similar ones and a draw of the others.
# Shiga toxin inh = inhibitors of Shiga toxin in Vero cells. Vero cells, Shiga toxin protein synthesis inhibition reporter. inhibition, % at 38.7 µM. actives 9.2% (n = 290,000). AID 2315; in the data active = inhibition mostly above about 28%, no sharp cut-off; inactive = mostly below about 43%; also: 0% is about no effect
# Pf growth 96h = inhibits malaria parasite growth, 96 h; P. falciparum luciferase reporter growth, 96 h; Potency, µM (titrated, usually from 28.7 µM), inactives show at the highest dose activity change, negative = inhibition, actives largely listed as inhibitors; actives 6.9% (n = 320,000); also: potency is read from the fitted curve at half-maximal effect; % is scaled to controls: 0 for no effect and ±100 for the full control effect
#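 Two parasite generations (96 h, 37 C, 5% CO2) of compound exposure in infected erythrocytes (0.05% parasitemia, 2% hematocrit). Luciferase-reporter P. falciparum; decreased luminescence indicates inhibited growth, aimed at apicoplast-acting delayed death.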
# Cycloheximide cs = counter-screen for Shiga toxin inhibitors: cycloheximide protein synthesis inhibition. cell reporter, cycloheximide protein synthesis inhibition counterscreen. max response, %. actives 12% (n = 300,000). AID 2314; in the data active = max response mostly above about 13%, no sharp cut-off; inactive = mostly below about 14%; also: read at 38.3 µM for the half of the compounds with a filed dose; 0% is about no effect
# FBPA Giardia inh = inhibitors of Giardia lamblia fructose-1,6-bisphosphate aldolase. A8B2U2. purified Giardia FBPA. Potency, µM (titrated, usually from 59.6 µM), without a hit: at the top dose activity, negative = inhibition, hits mostly inhibitors. actives 0.71% (n = 290,000); also: potency is read from the fitted curve at half-maximal effect; % is scaled to controls: 0 for no effect and ±100 for the full control effect; nearly all actives have a fitted effect of over 55% in size
# Target sequence (A8B2U2 whole entry, looked up): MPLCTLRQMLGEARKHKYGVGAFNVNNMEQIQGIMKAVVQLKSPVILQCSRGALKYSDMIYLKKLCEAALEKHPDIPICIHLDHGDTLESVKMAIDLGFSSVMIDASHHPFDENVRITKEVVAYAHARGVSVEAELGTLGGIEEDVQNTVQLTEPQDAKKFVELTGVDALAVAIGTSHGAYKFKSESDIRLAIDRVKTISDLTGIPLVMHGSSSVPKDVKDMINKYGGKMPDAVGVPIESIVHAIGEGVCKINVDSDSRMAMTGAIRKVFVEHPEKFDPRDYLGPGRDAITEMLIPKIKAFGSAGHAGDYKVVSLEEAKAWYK
#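 40 nM FBPA preincubated 10 min at RT with compound (up to 57.5 uM final), then substrate plus GAPDH/TPI/NAD/arsenate coupling and diaphorase/resazurin added. Fluorescence read after 20 min at RT, 525/598 nm.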
# NS1 function inh = blocks influenza NS1 protein function. Potency, µM (highest dose often 46.1 µM), inactives show top-dose activity, positive = more growth. actives 0.4% (n = 270,000); calls by dose curve; also: potency is read from the fitted curve at half-maximal effect; actives are rising curves; nearly all actives have a fitted effect of over 50% in size
#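 A cell-based growth assay was used: compounds that relieve NS1-induced slow growth of budding yeast raise OD600. Assay medium was yeast nitrogen base with ammonium sulphate and -URA supplement, pH 6.0, with 2% galactose.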
# Pf growth 48h = P. falciparum growth inhibition at 48 hours (one generation) | P. falciparum luciferase growth in erythrocytes, 48 h | Potency, µM (highest dose often 28.7 µM), for inactives: top-dose activity change, negative = inhibition, most hits filed as inhibitors | actives 5.9% (n = 310,000); also: potency is read from the fitted curve at half-maximal effect; % is scaled to controls: 0 for no effect and ±100 for the full control effect
#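 Cell-based growth assay: transgenic P. falciparum expressing firefly luciferase, cultured in red cells within RPMI 1640 containing 0.5% w/v Albumax, 24 mM bicarbonate and gentamycin. A drop in luciferase activity indicates inhibition.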
# An asterisk follows results filed as active; ? = inconclusive; nt = no result given; [ ] = dose if it differs, or a comment. Unless noted, calls follow the shape of the dose curve; as a rule, active = well fitted curve in the direction sought with a large enough effect; inconclusive = small, poorly fitted or top-dose-only effect, or another doubt; inactive = no such curve, though single readings can be large; an effect the other way counts as inactive or inconclusive.
SMILES,Shiga toxin inh,Pf growth 96h,Cycloheximide cs,FBPA Giardia inh,NS1 function inh,Pf growth 48h
Cc1ccc(NC(=O)CNc2cccc(S(=O)(=O)N3CCCC3)c2)cc1F,nt,5.2µM*,nt,nt,nt,9.3µM*
O=C1c2ccccc2C(=O)N1Cc1nc(-c2ccncc2)no1,-6,nt,-2,3%,-16%,19%
Nc1[nH]n2c(=O)cc(-c3ccccc3)nc2c1N=Nc1ccc2c(c1)OCO2,22,-25%,1,?,?,0%
O=C1CC(/C=C/c2cccnc2)=Nc2ccccc2N1,30,?,17*,1%,-3%,?
O=C1/C(=C\Nc2ccc(Cl)cc2)CCN1c1ncccn1,89*,224%,23*,-29%,0%,203%
COc1ccccc1C(=O)NNC(=O)C1CC=CCC1 (stereo not given),34,?,25*,7%,-14%,80%
CC(C)Cc1nnc(NC(=O)CCC(=O)Nc2ccccc2)s1,8,?,-2,nt,3%,?
CC1(C(=O)O)CCC(C(=O)Nc2ccc(OC(F)(F)Cl)cc2)C1(C)C (stereo not given),-6,42%,-2,-6%,-1%,21%
CCCCCCCCCCCCCCCC(=O)NCC(=O)O,nt,nt,nt,-1%,nt,nt
COc1ccccc1C1=Nn2c(nnc2-c2ccccc2C)SC1,-14,nt,-3,-23%,nt,nt
Cc1cc(Cl)ccc1C(=O)C1CCCN(C(=O)c2cnn(C(C)C)c2)C1 (stereo not given),19,?,8,nt,-4%,?
O=C(CSc1nncs1)Nc1ccc(S(=O)(=O)N2CCCC2)cc1,-4,0%,-3,1%,nt,0%
Cc1ccc(C(=O)N/N=C\c2ccncc2)s1,53*,?,40*,nt,-34%,47%
COc1cc(OC)c(C(=O)O/N=C(\N)c2ccccc2)cc1OC,48*,11%,29*,-3%,-3%,?
CCN(C(=O)c1cc2ccccc2oc1=O)c1ccccc1,42,nt,24*,-3%,-9%,nt
CC1CCC(NC(=O)C2CCC(CNS(=O)(=O)c3cccc4cccnc34)CC2)CC1 (stereo not given),8,12µM*,2,nt,10%,-9%
S=C(c1cn(CCOc2ccccc2)c2ccccc12)N1CCCC1,20,?,5,4%,-12%,12µM*
COc1ccccc1CCNC(=O)c1ccc(Br)s1,63*,?,37*,nt,-49%,27%
CCOc1ccc2nc(N3C(=O)CNC3=S)sc2c1,46*,?,35*,-24%,-38%,-21%
O=C(Cc1ccccc1)n1nc(-c2ccco2)nc1SCc1ccccc1,42,28%,28*,?,-72%,nt
Cc1ccc(NC(=O)CN(CCc2ccccc2)S(C)(=O)=O)cc1,-2,4%,2,9%,-25%,-11%
CC(C)(C(=O)Nc1nccs1)c1ccccc1,-2,-15%,-2,-1%,16%,-14%
CCOC(=O)c1ccccc1NC(=O)CSc1nc2ccccc2o1,23,-8%,8,-2%,-12%,37%
O=C1c2cccc3cccc(c23)C(=O)N1CCCN1CCN(c2ccc(F)cc2)CC1,18,25%,-2,-7%,2%,-13%
O=C(O)c1cc([N+](=O)[O-])ccc1NCCO,-2,36%,-2,7%,6%,22%
SMILES,Shiga toxin inh,Pf growth 96h,Cycloheximide cs,FBPA Giardia inh,NS1 function inh,Pf growth 48h
CCOC(=O)C(=CN=C(N)Nc1nc2ccccc2o1)C(=O)OCC,31*,10µM*,14*,-27%,4%,-7%
CC1CC=CC2C1C(=O)N(Cc1ccccc1)C2c1ccc(F)c(Br)c1 (stereo not given),32*,nt,16,-3%,nt,nt
Cc1ccc(C(=O)Nc2ncccc2O)o1,nt,-34%,nt,nt,nt,?
c1ccc(Cc2nc3ccccc3[nH]2)cc1,-3,?,-3,-13%,-16%,-3%
Cc1cccc(NC(=O)c2sccc2-n2cccc2)c1C,-3,-2%,-1,-5%,-47%,6%
N#CCSc1ccccc1NC(=O)COC(=O)Cc1c[nH]c2ccccc12,nt,6.6µM*,nt,nt,nt,10µM*
COc1ccc(N2C(=O)CSC2c2ccccc2[N+](=O)[O-])cc1 (stereo not given),-4,?,-5,3%,-7%,-10%
COc1cccc(NC(=O)c2cccc(OC)c2OC)c1,125*,nt,70*,-5%,-6%,141%
CC(C)(C)NC(=O)C(=O)N/N=C/c1cccs1,67*,109%,37*,1%,9%,86%
CN(Cc1ccccc1)C1=CC(=[N+]2CCCC2)CC(C)(C)C1,3,0.59µM*,-3,-5%,2%,0.93µM*
NC(=O)c1cc(NC(=O)CCCc2nc3ccccc3s2)cc(C(N)=O)c1,-1,0%,1,5%,2%,-7%
COc1cc(/C=C(/C)[N+](=O)[O-])ccc1OCc1ccccc1Cl,28,?,-7,-6%,-35%,29%
O=C1N=C(N2CCCCC2)S/C1=C\c1ccc(Br)cc1,-16,?,1,0%,-20%,65%
O=[N+]([O-])c1cccc(/C=N/Nc2nc(NCc3ccccc3)nc(N3CCOCC3)n2)c1,-16,?,-3,4%,17%,?
Cc1noc(C)c1-c1ccc2ncnc(NCC3CCCCN3C)c2c1 (stereo not given),-2,2.3µM*,-7,0%,nt,4.1µM*
Cc1ccc(N(CC(=O)NC2CCCCC2)C(=O)CCC(=O)Nc2nccs2)cc1,7,19%,-3,0%,29%,?
Cc1cccc(/C(N)=N/OC(=O)CCc2ccccc2)c1,52*,53%,32*,2%,-11%,33%
O=C(CN1CCCCCC1)Nc1ccc([N+](=O)[O-])cc1Br,27,-5%,-1,17%,3%,-12%
O=[N+]([O-])c1ccc2nc(NCCCO)nc(-c3ccccc3)c2c1,4,12µM*,-5,-10%,-4%,?
CCn1c(CCCOc2ccc(Cl)cc2Cl)n[nH]c1=S,57*,-13%,21*,0%,4%,0%
COP1(=O)CC(O)C(O)C(COCc2ccccc2)O1 (stereo not given),2,nt,0,5%,nt,nt
CCc1ccc2oc(=O)cc(CN3CCOCC3)c2c1,-20,nt,-1,0%,-4%,-13%
CCOc1ccc(-n2nc(C(=O)NC3CCCCC3)c3ccccc3c2=O)cc1,-5,?,-3,7%,2%,?
CCCCNC(=O)COn1nnc2ccc(S(=O)(=O)N3CCOCC3)cc21,nt,4%,nt,nt,nt,4%
C[C@@]12C(=O)OC(=O)[C@]1(C)[C@H]1CC[C@@H]2O1,nt,1µM*,nt,4%[21.7 µM],nt,2µM*
COc1ccc(NC(=O)N2CC[C@@]3(CCCN(C(=O)c4ccncc4)C3)C2)cc1,nt,nt,nt,2%,nt,nt
